This passage reports INHIBITION results from ChEMBL document CHEMBL4513216, “Probing the Open Global Health Chemical Diversity Library for Multistage-Active Starting Points for Next-Generation Antimalarials” (ACS Infect Dis, 2020).

Molecules are shown by their SMILES. Screen size: about 65,000 compounds; about 2,100 (3.2%) showed an effect of 50% or more. The median lay at about -52%. Shown is part of a subset that was picked to be rich in strong results.

This assay concerns Plasmodium falciparum. Nature of the assay: Screen against P. falciparum Asexual Blood Stage (ABS), at 5uM. Format: functional, Dd2. The note with it: tested at 5 uM.
For `Cn1cccc1-c1cc(C(=O)NCCCc2csc(N)n2)[nH]n1`, the INHIBITION is on record as -75.5%. Take `COCCC(=O)N1CC2(CCN(Cc3ccccc3Cl)CC2)C1`: the INHIBITION is recorded as 0.294%.

As to `O=C(CCNc1ncccn1)N1CCCC(n2cccn2)C1` (stereo unspecified), the INHIBITION is -28.6%. Consider `CS(=O)(=O)N1CCN(C(=O)CCn2cccn2)CC1`, for which the INHIBITION was -7.11%. `CC(CN1CCCC1=O)NC(=O)Nc1ccccc1Cn1cccn1` (stereo unspecified): the INHIBITION is listed as -4.06%. Turning to `Cc1cc(C[C@@H]2CCC[C@H]2NCc2cc(F)ccc2F)on1`, the INHIBITION is recorded as 20.7%.

On to `Clc1ccc(N2CCN(CCCN3CCCCC3)CC2)nc1`, for which the INHIBITION was 69.2%. On to `COC(=O)c1cc(C(=O)N2CCC(C)CC2)n(-c2ccccc2)n1`, for which the INHIBITION is listed as 43.3%. Then `Cc1ccc(C)n1C(C)C(=O)N1CCCN(Cc2cscn2)CC1` (stereo unspecified), with -16.5%; and `O=C(NCCc1ccccn1)[C@@H]1CC[C@@H]2[C@@H](CCN2Cc2ccoc2)O1`, with -60.9%; and `CCn1cc(CNCCNc2ncc(Cl)cc2Cl)cn1`, with 66.6%. Take `CC(C)Oc1cccc(CN2CCC(c3n[nH]c4ncccc34)CC2)c1`: the INHIBITION is recorded as -51.3%. As for `COc1c(CNCc2ccnc(N3CCCC3)c2)c(C)nn1C`, the INHIBITION is -64.4%.

For the compound `COC(=O)CCN1CCCC1c1cccc2c1OCCO2` (stereo unspecified), the INHIBITION is -42.1%. Turning to `CN1CCN(Cc2cn3c(n2)CN(C(=O)N2CCOCC2)CC3)CC1`, the INHIBITION is recorded as -121%. For `O=C(NCCNC1CCCC1)c1cccs1` the value was -54.1%; for `Cn1cnnc1C1CCCN(C(=O)NCCn2ccnc2)C1` (stereo unspecified), -164%; for `COC(=O)c1cccn1C1CCN(Cc2cnc3ccccn23)CC1`, -55.1%. Take `O=S(=O)(c1ccccc1)N1CCC2(CCCN2CC2CCCC2)C1` (stereo unspecified): the INHIBITION is recorded as 48%. With `O=C(NCCCN1CCCCCC1=O)c1n[nH]c(=O)c2ccccc12`, the INHIBITION stood at -16.5%. As to `O=C1NCC2CN(Cc3ccccc3OCc3ccccn3)CCN12` (stereo unspecified), the INHIBITION is given as -16.2%. In the case of `Cn1cc(CNC2CCCOc3c(Cl)cccc32)cn1` (stereo unspecified), the INHIBITION is 20.3%.

In the case of `CN1C(=O)CN(C(=O)c2ccc(=O)n(C)c2)c2ccccc21`, the INHIBITION is on record as -50.5%. Then `CC1CCN(C(=O)CN(Cc2ccco2)C2CC2)CC1`, with -115%; and `O=C(CCO)N1CCC2(CCc3ccc(-c4ccoc4)cc32)CC1`, with -76.5%. Take `Cn1cc(CN2CCCC3(COCCN(Cc4c[nH]nn4)C3)C2)cn1` (stereo unspecified): the INHIBITION is given as -58.4%. For `O=C(NC1CCC1)[C@H]1C[C@H]2CN(CC3CC3)C[C@@H]1O2`, the INHIBITION was -98%.

Take `CN(CCc1ccccc1)Cc1c(C2CCOCC2)[nH]c2ncccc12`: the INHIBITION is recorded as -22.4%. Regarding `Nc1nc(NCCO)cc(N2CCc3c([nH]c4ccccc34)C2)n1`, the INHIBITION was 61.3%.

Take `CCN(C)C[C@@H]1CN(S(=O)(=O)c2ccc(C#N)cc2)C[C@@H]1CO`: the INHIBITION is on record as 15.5%. With `Cc1nnc2n1CCN(Cc1ncc(-c3ccc(F)cc3)o1)C2`, the INHIBITION is given as 8.55%. On to `OC1(CN2CCCCC2)CCN(c2ccc(C(F)(F)F)cn2)C1` (stereo unspecified), for which the INHIBITION was determined as 53.5%. Then `COCCC1CN(c2nc(-c3ccccc3)nc3c2CCNC3)CCO1` (stereo unspecified), with -21.7%; and `CCCn1ccc(C(=O)Nc2ccc3c(c2)C(C)(C)C(=O)N3C)n1`, with -3.4%. For `OC1CCN(CCCNc2ncccn2)CC1`, the INHIBITION is -61.1%. As to `COCCN1CCCC(c2nccnc2-c2cccc(Cl)c2)C1` (stereo unspecified), the INHIBITION was 62.9%. For `CC(C)c1nc(O)c2nnn(C[C@@H]3CCCN(Cc4cccs4)C3)c2n1` the value was -32.9%; for `Cc1occc1C(=O)N1CCC2(CCC2NC(=O)c2ccn(C)c2)CC1` (stereo unspecified), -23.1%. Then `Cc1cc(Cl)cc(C)c1CNC1CCN(CC(=O)N(C)C)CC1`, with 54.4%; and `CN(Cc1ccc(F)cc1)S(=O)(=O)N1CCOCC1`, with -118%. On to `O=C(NCCN1CCC(c2cccs2)CC1)Nc1cccs1`, for which the INHIBITION stood at 64.2%. Then `Cc1ccc(C(=O)NC2CCN(C(=O)Nc3ccncc3)CC2)o1`, with -195%; and `NCCn1nc(C2CCN(C(=O)Cc3ccccc3)C2)c2nccnc21` (stereo unspecified), with -28.7%. Regarding `CN(CCCC1CCCO1)S(=O)(=O)NCc1ccccc1` (stereo unspecified), the INHIBITION is reported as -55.1%. `Cc1cnc(NC(=O)c2csc(NCC(C)C)n2)s1`: the INHIBITION is given as -175%. In the case of `Cc1cc(CNCC2(O)CCOCC2)ccc1F`, the INHIBITION was 16.2%. `Cn1ccnc1CN1CCC2(CC1)CN(c1ccccn1)CCO2`: the INHIBITION is recorded as -254%. Then `Cc1nn(-c2ccccc2)c(C)c1-c1ccnc(N2CCCNCC2)n1`, with 66.9%. Consider `CS(=O)(=O)N1C[C@H]2CC[C@@H](C1)N(C/C=C/c1ccc(F)cc1)C2`, for which the INHIBITION is -43.1%. For `CC(C)c1nnc2n1CCN(Cc1ccc3c(c1)OCCO3)C2` the value was -93.4%. As to `O=C(C[C@@H]1COC[C@H]2CN(Cc3ccncc3)C[C@@H]12)N1CCOCC1`, the INHIBITION is -108%.

In the case of `COc1cccc(-c2noc(C3CCN(Cc4ccccc4F)C3)n2)c1` (stereo unspecified), the INHIBITION worked out at -118%. For the compound `Cc1ccc(-c2nccn2-c2ccc(OC3CCN(C)CC3)cc2)o1`, the INHIBITION came out at 55.1%.

`COCCS(=O)(=O)Nc1ccc(-n2cncn2)c(F)c1`: the INHIBITION is 68.3%. In the case of `CCc1ccc(C(CNC(=O)c2c(C)noc2C)N(C)C)cc1` (stereo unspecified), the INHIBITION worked out at -71.9%. Take `Fc1ccc(CN2CCCC(Cn3cncn3)C2)c2ncccc12` (stereo unspecified): the INHIBITION is recorded as -1.08%.
